Screens (PubChem)
Hits are enriched below; roughly 19% of the tested compounds scored in any of these assays.
IL-1B inflam inh: inhibitors of inflammasome signaling (IL-1 beta secretion). THP-1 LPS/ATP IL-1B secretion, AlphaLISA, 16 h; hits give low values. activity change, % at 57.5 µM. hit rate 4.7% among 360,000; in the data active means activity change below about -50%; inconclusive means mostly about -30% to -49%; further: on the % scale 0 is the no-effect control and ±100 the full control effect
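Secreted IL-1B measured by AlphaLISA bead assay after 16 h compound exposure of THP-1 cells; compounds (final up to 57.5 uM) added 1 h before LPS (250 ng/mL) and ATP (1.25 mM) stimulation; lower signal means less secretion.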
DT40 TDP1 CPT: DT40-hTDP1 cell growth loss with CPT. chicken DT40 Tdp1-/-;hTDP1 cells + 20 nM CPT, ATP luminescence, 48 h. Potency, µM (titrated, usually from 46.2 µM), for inactives: top-dose activity change, negative = growth inhibition, most hits filed as inhibitors. hit rate 12% among 420,000. AID 686979; further: potency means the concentration at half of the fitted maximal effect; on the % scale 0 is the no-effect control and ±100 the full control effect; nearly all actives have a fitted effect of over 55% in size
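Chicken DT40 Tdp1-/- cells complemented with human TDP1, 400 cells/well, exposed to compounds plus 20 nM camptothecin for at least 48 h at 37 C; viability read as ATP content by CellTiter-Glo luminescence.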
TDP1 inh: blocks human tyrosyl-DNA phosphodiesterase 1 | Q9NUW8 | recombinant TDP1, AlphaScreen DNA substrate cleavage | Potency, µM (top dose mostly 130 µM), inactives show at the top dose activity change, negative = inhibition, usual class: inhibitors | hit rate 0.28% among 350,000; further: potency means the concentration at half of the fitted maximal effect; on the % scale 0 is the no-effect control and ±100 the full control effect; nearly all actives have a fitted effect of over 40% in size
Target sequence (Q9NUW8 whole entry, looked up): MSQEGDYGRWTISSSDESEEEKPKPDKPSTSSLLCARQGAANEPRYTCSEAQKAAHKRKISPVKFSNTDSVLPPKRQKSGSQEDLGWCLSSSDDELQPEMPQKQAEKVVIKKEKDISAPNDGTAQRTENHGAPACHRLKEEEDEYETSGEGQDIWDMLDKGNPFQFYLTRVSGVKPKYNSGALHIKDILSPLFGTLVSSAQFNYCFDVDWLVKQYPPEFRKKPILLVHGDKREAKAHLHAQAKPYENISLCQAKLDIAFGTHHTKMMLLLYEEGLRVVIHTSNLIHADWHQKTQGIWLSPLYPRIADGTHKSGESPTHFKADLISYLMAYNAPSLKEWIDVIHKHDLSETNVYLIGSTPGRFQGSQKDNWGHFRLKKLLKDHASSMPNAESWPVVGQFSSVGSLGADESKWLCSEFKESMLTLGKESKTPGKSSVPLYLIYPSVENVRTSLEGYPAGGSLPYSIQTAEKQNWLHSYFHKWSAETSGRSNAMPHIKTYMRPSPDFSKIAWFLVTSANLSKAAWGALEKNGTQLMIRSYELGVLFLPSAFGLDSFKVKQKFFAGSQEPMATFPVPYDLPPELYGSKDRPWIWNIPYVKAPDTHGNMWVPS
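Steps: enzyme plus compound, 15 min RT; add biotin/phosphotyrosine-FITC oligonucleotide (15 nM final), react 5 min; add donor/acceptor beads (10 ug/ml final), 10 min; read AlphaScreen. Tdp1 at 1 nM final.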
TGFb inhibitor: blocks TGF-b signaling. HepG2 CAGA-GFP TGF-b/SMAD3 reporter, GFP fluorescence, 18 h; TGF-beta stimulated, 500 pg/mL final. Potency, µM (titrated, usually from 46.1 µM), for the others: at the top dose activity, negative = inhibition, hits mostly inhibitors. hit rate 1.2% among 410,000. AID 588855; further: potency means the concentration at half of the fitted maximal effect; on the % scale 0 is the no-effect control and ±100 the full control effect; nearly all actives have a fitted effect of over 65% in size
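HEPG2 CAGA-GFP cells (1000/well, DMEM with 1% FBS) were pre-incubated 2 h at 37 degrees C, given compound by pin tool, then stimulated with TGF-beta at 500 pg/mL final for 18 h before per-cell GFP fluorescence imaging.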
DT40 TDP1 no CPT: qHTS for Inhibitors of human tyrosyl-DNA phosphodiesterase 1 (TDP1): qHTS in cells in absence of CPT; DT40 Tdp1-/- hTDP1 cells, no CPT, ATP luminescence, 48 h; Potency, µM (series often up to 46.2 µM), without a hit: at the highest dose activity change, negative = growth inhibition, most hits filed as inhibitors; hit rate 15% among 420,000; AID 686978, 2013; further: potency means the concentration at half of the fitted maximal effect; on the % scale 0 is the no-effect control and ±100 the full control effect; nearly all actives have a fitted effect of over 55% in size
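Cells were dispensed at 400 per well, compounds added by pin tool, plates incubated ≥48 hr at 37 °C, then CellTiter-Glo added for 30 min at room temperature before luminescence reading. Line: DT40 Tdp1-/- complemented with hTDP1; camptothecin omitted.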
HepG2 tox: HepG2 cytotoxicity, counter-screen for TGF-b inhibitors; HepG2 CAGA-GFP viability, ATP luminescence, 18 h; Potency, µM (series often up to 46.1 µM), for the others: at the highest dose activity change, negative = cytotoxicity, most hits filed as cytotoxic; hit rate 0.76% among 410,000; AID 588856; further: potency means the concentration at half of the fitted maximal effect
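CellTiter-Glo luminescence gave cytotoxicity after 18 hours at 37 degrees C. The cells were HepG2 CAGA-GFP in 1% FBS DMEM, stimulated with 500 pg/mL TGF-beta after compound addition. %Activity was normalised to no-cell wells (complete cell-killing) and DMSO (no toxicity), and curves were fitted and classified.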
Active calls of the source: *; ? = inconclusive; nt = no result given; [ ] = another dose, or the depositor's remark. Unless noted, the call rests on the fitted dose curve; in most records, active means well fitted curve in the direction sought with a large enough effect; inconclusive means small, poorly fitted or top-dose-only effect, or another doubt; inactive means no such curve, though single readings can be large; an effect the other way counts as inactive or inconclusive.

SMILES	IL-1B inflam inh	DT40 TDP1 CPT	TDP1 inh	TGFb inhibitor	DT40 TDP1 no CPT	HepG2 tox
CC(/C=C1\SC(=S)N(CC(=O)N2CCN(c3ccccc3)CC2)C1=O)=C\c1ccccc1	-4.9	20.6µM*	5.8%	8.1%	20.6µM*	-11.4%
COC(=O)CSc1nn(-c2ccc(F)cc2)c(=S)s1	-12.9	-4.1%	4.9%	9.5%	7.9%	18.0%
CCCCCC1CCNCC1	nt	6.31µM*	nt	?	8.91µM*	-51.1%
COc1ccc(-n2c(C)cc(C3=NNC(=NC4CC4)SC3)c2C)cc1	?	?	7.5%	?	23.1µM*	-47.0%
CCOC(=O)N1CCN(C(=O)c2ccc(Cn3c(=S)[nH]c4cc(C(=O)OC)ccc4c3=O)cc2)CC1	4.1	?	2.9%	-7.9%	8.2µM*	5.9%
C[C@H](NC(=O)c1ccccc1Cl)C(=O)NCCc1ccc(S(N)(=O)=O)cc1	14.3	0.4%	2.0%	8.6%	-8.2%	13.7%
O=c1ccc2c(OCCCCOc3ccccc3)c3ccoc3cc2o1	nt	nt	-3.0%	nt	nt	nt
CCNC(=S)N(CCc1c(C)[nH]c2ccc(Cl)cc12)Cc1cccnc1	-87.0*	?	nt	-12.8%	?	-5.2%
CN(C(=O)COC(=O)C1CCN(S(=O)(=O)c2ccc3c(c2)OCCO3)CC1)C1CCCCC1	11.6	-2.8%	nt	-0.4%	-18.6%	5.5%
COc1ccc(/C=C/C(=O)OCC(=O)N2c3ccccc3CC2C)c(OC)c1 (centres undefined)	-19.9	?	nt	2.1%	18.4µM*	-6.0%
O=C(NCC1CCCO1)c1cccc2c1C(=O)c1ccc(N3CCC(Cc4ccccc4)CC3)cc1S2(=O)=O (centres undefined)	43.0	?	-0.2%	?	20.6µM*	1.6%
CC(Nc1ccc(S(=O)(=O)N2CCN(C)CC2)cc1[N+](=O)[O-])c1ccccc1 (centres undefined)	-13.0	16.4µM*	0.6%	-0.9%	23.1µM*	-26.4%
CN1CCN(C(=O)CCc2nnc3ccc(N4CCC5(CC4)OCCO5)nn23)CC1	4.4	7.6%	3.2%	-3.8%	-5.8%	0.9%
CC(=O)c1ccc(NC(=O)CN2C(=O)c3cccnc3Sc3ccccc32)cc1	nt	?	6.6%	6.3%	?	-3.1%
O=C(CCC1CCCN(C(=O)c2ccncc2)C1)NCc1ccc(F)c(F)c1 (centres undefined)	8.8	-17.3%	0.0%	-24.5%	?	-82.5%
COc1ccc(C(C)NC(=O)c2ccncc2)cc1OC (centres undefined)	28.9	1.7%	-0.1%[56.1 µM]	7.4%	7.4%	4.9%
CN=c1nc(-c2ccccc2)n(-c2ccccc2)s1	29.9	4.61µM*	14.5%	-17.4%	6.51µM*	-7.1%
Cc1cc(N2CCC(C(=O)Nc3ccc(F)cc3C)CC2)n2nc(C)c(-c3ccc(Cl)cc3)c2n1	nt	?	0.0%	1.8%	-14.5%	0.1%
CC(C)CN1C(=O)C(=O)N(CC(=O)N(C)CC(=O)Nc2ccc(F)cc2)C1=O	24.0	4.4%	-1.2%[56.1 µM]	-4.8%	-12.7%	6.5%
CC[N+](CC)(CC)c1ccc(/C=C/c2ccnc3ccccc23)cc1	nt	0.398µM*	nt	2.51µM*	0.316µM*	-75.8%
CC(C)(C)NC(=O)C(c1ccc(I)cc1)N(CCN1CCOCC1)C(=O)CCCNC(=O)c1ccccc1 (centres undefined)	nt	nt	2.7%	nt	nt	nt
Cc1ccccc1-c1noc(CSc2nc(-c3ccc(F)cc3)cc(=O)[nH]2)n1	nt	-16.0%	-2.7%	-5.3%	-0.1%	-11.8%
O=C1Nc2cccnc2N(C(=O)CCl)c2ccccc21	-96.1*	3.26µM*	nt	?	2.59µM*	-74.1%
CCOC(=O)c1ccc(NS(=O)(=O)c2cc(Br)cc3c2N(C(C)=O)C(C)C3)cc1 (centres undefined)	nt	9.2µM*	2.9%	?	8.2µM*	-25.4%
CC(C)N(Cc1ccccc1)S(=O)(=O)c1ccc(F)cc1	-19.6	?	nt	-6.0%	9.2µM*	-16.3%
SMILES	IL-1B inflam inh	DT40 TDP1 CPT	TDP1 inh	TGFb inhibitor	DT40 TDP1 no CPT	HepG2 tox
CCc1ccc(-c2cn3c(n2)sc2cc(C(=O)NCC(C)c4ccccc4)ccc23)cc1 (centres undefined)	nt	?	-2.6%	-11.4%	-15.0%	-12.6%
c1ccc(COc2ccc(OCCN3CCCCC3)cc2)cc1	-2.0	?	-2.8%	11.2%	-60.5%	-23.6%
CC(C)Cn1c(N)c(C(=O)CSc2nnc(C3CC3)n2C2CC2)c(=O)n(C)c1=O	2.2	-8.0%	10.1%	0.0%	-29.1%	0.2%
CC1(C)CC2(CC(c3ccccc3F)c3cc(Cl)c(O)cc3O2)NC(=S)N1 (centres undefined)	-4.5	2.06µM*	8.1%	-45.4%	3.66µM*	-1.8%
O=C(CCc1nc(-c2ccccc2F)no1)NC1CCCCCC1	20.3	?	-2.1%	-21.9%	29.1µM*	-8.8%
OC1(c2ccc(Cl)c(Cl)c2)C[n+]2ccccc2N1Cc1ccccc1 (centres undefined)	-84.9*	13µM*	2.8%	?	18.4µM*	-89.6%
COc1ccc(CC(=O)NC2CC(=O)N(c3cccc(F)c3)C2)cc1OC (centres undefined)	nt	6.5%	-5.2%	-36.5%	-0.2%	4.2%
CCC(C(=O)NCc1ccccc1OC)n1nc(C)n2c(cc3sccc32)c1=O (centres undefined)	nt	?	0.0%	?	?	-26.2%
Oc1ccc(Br)cc1-c1cc(-c2ccc(Cl)cc2)n[nH]1	-14.4	20.6µM*	2.0%	?	?	-66.3%
O=C(c1cccc([N+](=O)[O-])c1)c1ccccn1	-15.2	-0.1%	3.7%	-17.0%	-0.4%	-1.5%
COc1ccc(CC(=O)N2CC(=O)Nc3ccc(F)cc3C2c2ccccc2)cc1 (centres undefined)	nt	?	5.9%	-3.5%	?	-6.0%
O=C(CCC1CCN(C(=O)C2CC=CCC2)CC1)Nc1ccccc1 (centres undefined)	17.6	?	nt	-9.2%	20.6µM*	-19.3%
CCOC(=O)C1CCCN(C(=O)c2ccc3c(=O)n(Cc4ccccc4OC)c(=S)[nH]c3c2)C1 (centres undefined)	23.9	?	4.3%	-20.8%	18.4µM*	2.4%
CCOC(=O)CC1C(=O)NCCN1c1nc2ccc(C)cn2c(=O)c1/C=C1\SC(=S)N(CC(C)C)C1=O (centres undefined)	30.4	?	nt	185.4%	?	-16.9%
N#CC(=C=[N-])c1nc2ccccc2nc1-[n+]1cccc(NC(=O)c2ccccc2)c1	-24.3	-25.7%	2.4%	-1.9%	-20.2%	7.3%
